Each structure is given as a SMILES string. Activity calls are given as the source filed them.

In PubChem BioAssay one finds composite z-score and z-score data, which are given here for nine compounds.

A short description of assay [1]: small molecules captured by biotinylated probe aFSTL3 – biochemical, small-molecule microarray, fluorescence 635/667, stem cell growth factor project, primary screen (AID 1064).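 Further: measures binding of the biotinylated anti-FSTL3 antibody to printed compounds.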 Particulars: higher = more signal.
Assay [2] in a line: binders from COS7 lysate, DM2A8 probe, primary screen, torsin A project, cell lysate, small-molecule microarray, fluorescence 635/667 (AID 1065). Particulars: higher = more signal, COS7 lysate expressing mutant human TOR1A.
Assay [3] in a line: small molecules captured by biotinylated probe aFGF2 – biochemical, small-molecule microarray, fluorescence 635/667, stem cell growth factor project, primary screen (AID 1067).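 Further: measures binding of biotinylated aFGF2 protein to printed compounds on slides; z-score merges feature fluorescence and signal-to-noise across triplicate slides.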 Particulars: higher = more signal.
Assay [4] is described as follows: small molecules captured by biotinylated probe aFGF10 – biochemical, small-molecule microarray, fluorescence 635/667, stem cell growth factor project, primary screen (AID 1071).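 Further: score merges 667 nm spot intensity and signal to noise from triplicate slides.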 Particulars: higher = more signal.
The target of assay [5] is Neurogenic locus notch homolog protein 2 (Homo sapiens) (UniProt Q04721). Nature of the assay: small molecules binding Notch2 protein – biochemical, small-molecule microarray, 635 nm fluorescence, stem cell growth factors, primary screen (AID 1073). Particulars: higher = more signal.
The target in assay [6] is Pro-neuregulin-1, membrane-bound isoform (Homo sapiens) (UniProt Q02297). In words: small molecules binding neuregulin-1 protein – biochemical, small-molecule microarray, fluorescence 635/667, psychiatric disease protein project, primary screen (AID 1075).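 Further: score combines 667 nm spot fluorescence with signal to noise.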 Particulars: NRG1 binding, 635 nm fluorescence, higher = more signal.
The subject of assay [7] is Neuregulin-1 EGF-like domain. In words: small molecules binding NRG1 EGF domain – biochemical, small-molecule microarray, 635 nm fluorescence, primary screen (AID 1081).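 Further: binding of the protein to compounds printed on small-molecule microarray slides.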 Particulars: higher = more signal.
A short description of assay [8]: FRG1 expression reporter modulators in myotubes – cell-based, C2C12 myotubes, firefly/Renilla luciferase, luminescence, FRG1 inhibition for FSHD, primary screen (AID 1084). Particulars: FRG1 promoter luciferase, higher = more signal, called active from +8 up or from −8 down.
The nature of assay [9]: small molecules captured by biotinylated probe aFST – biochemical, small-molecule microarray, fluorescence 635/667, stem cell growth factor project, primary screen (AID 1086).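 Further: score merges 667 nm fluorescence with signal-to-noise of each printed compound spot.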 Particulars: higher = more signal.
Assay [10] in a line: binders of probe aHhip on microarray, primary screen, stem cell growth factor project, biochemical, small-molecule microarray, fluorescence 635/667 (AID 1087).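 Further: score merges spot fluorescence at 667nm with spot signal to noise ratio.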 Particulars: higher = more signal.
Assay [11] concerns PRMT1 (protein arginine N-methyltransferase 1). In words: small molecules binding arginine methyltransferase PRMT1 – biochemical, small-molecule microarray, 635 nm fluorescence, primary screen (AID 1088).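 Further: binding of Prmt1 protein to compounds spotted on small-molecule microarray slides.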 Particulars: higher = more signal.
Assay [12] in a line: growth effects on S. cerevisiae YJM789 – YJM789 clinical isolate, OD600, 24 h, basal, primary screen (AID 1089).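 Further: growth of clinical yeast isolate S. cerevisiae YJM 789 seeded 1000 cells per well; test concentration not given here.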 Particulars: higher = more signal, called active from +8 up or from −8 down.
The nature of assay [13]: S. pombe growth modifiers, basal conditions – strain 972, OD600, 24 h, no modulator, primary screen (AID 1090).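 Further: basal condition with compound alone and no growth modifier present; test concentration not given here.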 Particulars: S. pombe 972 growth, higher = more signal, called active from +8 up or from −8 down.
A short description of assay [14]: budding yeast growth modifiers under rapamycin – strain BY4716, OD600, 96 h, primary screen (AID 1091). Further: test concentration not given here. Particulars: S. cerevisiae BY4716 + rapamycin, higher = more signal, called active from +8 up or from −8 down.
Assay [15] deals with Torsin-1A-interacting protein 2 (Homo sapiens) (UniProt Q8NFQ8). In words: small molecules binding lysate-expressed LULL1 – cell lysate, human LULL1 lysate, 635/667 nm fluorescence, primary screen (AID 1092).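 Further: probe is lysate of COS7 cells overexpressing human LULL1; score merges per-feature 667 nm fluorescence with signal-to-noise.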 Particulars: small-molecule microarray, hLULL1 lysate binding, 635 nm fluorescence; higher = more signal.
A short description of assay [16]: optical density change of DRC41 E. coli – strain DRC41, OD650, 24 h, E. coli filamentation project, primary screen (AID 1093).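 Further: MC1000 strain lacking acrAB efflux and sulA so SOS filamentation is blocked; test concentration not given here.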 Particulars: E. coli DRC41 growth, higher = more signal, called active from +8 up or from −8 down.
A short description of assay [17]: probe aLefty2 binding to arrayed compounds – biochemical, biotinylated probe, 635/667 nm fluorescence, primary screen (AID 1094).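 Further: score merges spot fluorescence near 667 nm with spot signal-to-noise ratio.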 Particulars: small-molecule microarray, higher = more signal.
Assay [18] concerns Noggin (protein binding on small-molecule microarray). In words: small molecules binding Noggin protein – biochemical, 635/667 nm fluorescence, primary screen (AID 1095).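 Further: score merges 667 nm feature fluorescence with signal to noise over triplicate slides.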 Particulars: 635 nm fluorescence, higher = more signal.
The target of assay [19] is Neurogenic locus notch homolog protein 3 (Homo sapiens) (UniProt Q9UM47). In words: small molecules binding NOTCH3 protein – biochemical, 635/667 nm fluorescence, primary screen (AID 1096). Particulars: small-molecule microarray, 635 nm fluorescence, higher = more signal.
The nature of assay [20]: probe aEGFR binding to arrayed compounds – biochemical, biotinylated probe, 635/667 nm fluorescence, primary screen (AID 1097).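 Further: probe is a biotinylated anti-EGFR antibody binding compounds printed on slides; score combines fluorescence near 667 nm and signal to noise of each spot.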 Particulars: small-molecule microarray, higher = more signal.

Chain of Torsin-1A-interacting protein 2 (Homo sapiens) (Q8NFQ8 whole entry, looked up): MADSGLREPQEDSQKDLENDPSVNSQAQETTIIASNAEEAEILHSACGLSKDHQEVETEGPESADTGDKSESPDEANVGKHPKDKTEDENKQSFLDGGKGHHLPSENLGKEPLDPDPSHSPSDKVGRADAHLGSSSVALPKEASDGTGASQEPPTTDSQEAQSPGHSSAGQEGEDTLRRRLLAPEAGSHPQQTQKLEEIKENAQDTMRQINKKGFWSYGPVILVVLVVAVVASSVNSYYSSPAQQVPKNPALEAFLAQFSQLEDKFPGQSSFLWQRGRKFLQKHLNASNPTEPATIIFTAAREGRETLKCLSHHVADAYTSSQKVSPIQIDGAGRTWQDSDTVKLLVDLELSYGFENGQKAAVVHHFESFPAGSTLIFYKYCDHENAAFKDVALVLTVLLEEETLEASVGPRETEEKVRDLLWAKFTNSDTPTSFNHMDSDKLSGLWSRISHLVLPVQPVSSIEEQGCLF
Chain of Neurogenic locus notch homolog protein 2 (Homo sapiens) (Q04721 whole entry, looked up, canonical isoform): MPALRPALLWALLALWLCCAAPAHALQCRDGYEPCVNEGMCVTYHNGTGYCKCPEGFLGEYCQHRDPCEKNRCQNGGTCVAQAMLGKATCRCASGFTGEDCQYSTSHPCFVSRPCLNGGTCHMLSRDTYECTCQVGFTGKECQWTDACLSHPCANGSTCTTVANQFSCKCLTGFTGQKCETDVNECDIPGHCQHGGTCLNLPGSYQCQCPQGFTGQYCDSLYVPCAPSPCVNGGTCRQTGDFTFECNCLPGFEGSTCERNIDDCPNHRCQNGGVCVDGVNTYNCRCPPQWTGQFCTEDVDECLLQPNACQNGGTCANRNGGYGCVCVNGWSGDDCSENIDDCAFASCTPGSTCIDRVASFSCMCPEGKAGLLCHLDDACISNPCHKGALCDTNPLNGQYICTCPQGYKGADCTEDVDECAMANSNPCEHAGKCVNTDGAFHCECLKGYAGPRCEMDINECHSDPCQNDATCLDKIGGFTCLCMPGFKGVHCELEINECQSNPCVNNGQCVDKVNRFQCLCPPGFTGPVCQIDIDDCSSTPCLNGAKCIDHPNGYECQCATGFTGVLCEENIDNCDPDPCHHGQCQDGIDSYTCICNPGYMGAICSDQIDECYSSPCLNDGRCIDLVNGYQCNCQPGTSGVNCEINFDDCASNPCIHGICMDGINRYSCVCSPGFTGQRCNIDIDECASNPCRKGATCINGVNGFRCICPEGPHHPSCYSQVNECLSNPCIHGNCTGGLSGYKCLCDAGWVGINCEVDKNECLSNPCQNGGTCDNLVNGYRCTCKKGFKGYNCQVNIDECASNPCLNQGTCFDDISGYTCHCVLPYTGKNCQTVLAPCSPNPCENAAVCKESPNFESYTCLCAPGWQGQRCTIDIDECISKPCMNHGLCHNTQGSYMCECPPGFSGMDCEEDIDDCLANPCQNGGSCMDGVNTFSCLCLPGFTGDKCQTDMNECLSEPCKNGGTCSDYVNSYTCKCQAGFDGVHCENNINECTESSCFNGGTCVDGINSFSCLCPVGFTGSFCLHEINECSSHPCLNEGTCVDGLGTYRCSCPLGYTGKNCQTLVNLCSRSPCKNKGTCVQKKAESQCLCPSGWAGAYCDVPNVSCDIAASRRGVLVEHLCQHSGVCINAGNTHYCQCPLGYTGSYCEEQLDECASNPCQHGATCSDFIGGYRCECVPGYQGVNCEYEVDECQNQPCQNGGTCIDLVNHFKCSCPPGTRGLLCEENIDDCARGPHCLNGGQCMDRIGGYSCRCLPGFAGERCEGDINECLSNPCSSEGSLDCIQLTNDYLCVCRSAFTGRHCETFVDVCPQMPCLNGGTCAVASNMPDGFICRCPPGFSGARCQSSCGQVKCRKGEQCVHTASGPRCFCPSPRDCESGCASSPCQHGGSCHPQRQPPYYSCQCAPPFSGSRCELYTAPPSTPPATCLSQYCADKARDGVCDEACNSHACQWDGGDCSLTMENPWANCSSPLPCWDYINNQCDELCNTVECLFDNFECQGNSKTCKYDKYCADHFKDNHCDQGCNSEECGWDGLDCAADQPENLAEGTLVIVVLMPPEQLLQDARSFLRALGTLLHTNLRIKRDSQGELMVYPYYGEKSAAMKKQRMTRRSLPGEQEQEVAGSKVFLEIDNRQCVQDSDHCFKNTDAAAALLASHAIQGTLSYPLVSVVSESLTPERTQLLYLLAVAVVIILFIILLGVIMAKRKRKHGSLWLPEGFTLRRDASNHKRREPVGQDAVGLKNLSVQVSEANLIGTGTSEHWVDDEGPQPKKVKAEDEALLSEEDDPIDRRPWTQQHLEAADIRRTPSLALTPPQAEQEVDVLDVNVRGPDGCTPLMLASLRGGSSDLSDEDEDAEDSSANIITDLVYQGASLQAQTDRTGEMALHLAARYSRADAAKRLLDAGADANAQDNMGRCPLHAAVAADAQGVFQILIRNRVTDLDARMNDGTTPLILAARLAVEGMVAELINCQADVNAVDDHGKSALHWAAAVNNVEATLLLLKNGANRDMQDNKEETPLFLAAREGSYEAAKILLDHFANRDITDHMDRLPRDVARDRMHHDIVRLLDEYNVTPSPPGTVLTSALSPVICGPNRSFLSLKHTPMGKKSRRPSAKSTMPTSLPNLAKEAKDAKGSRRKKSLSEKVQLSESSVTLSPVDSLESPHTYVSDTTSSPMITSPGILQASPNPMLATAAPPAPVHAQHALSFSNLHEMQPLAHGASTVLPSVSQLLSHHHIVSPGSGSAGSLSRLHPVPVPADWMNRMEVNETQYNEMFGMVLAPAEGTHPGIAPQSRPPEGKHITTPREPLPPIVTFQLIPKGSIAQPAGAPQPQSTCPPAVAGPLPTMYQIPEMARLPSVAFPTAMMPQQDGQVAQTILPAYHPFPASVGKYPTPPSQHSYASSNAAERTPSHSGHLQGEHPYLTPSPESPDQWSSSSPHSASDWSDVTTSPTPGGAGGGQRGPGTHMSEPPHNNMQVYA
Chain of Pro-neuregulin-1, membrane-bound isoform (Homo sapiens) (Q02297 whole entry, looked up, the tested form may be a part, canonical isoform): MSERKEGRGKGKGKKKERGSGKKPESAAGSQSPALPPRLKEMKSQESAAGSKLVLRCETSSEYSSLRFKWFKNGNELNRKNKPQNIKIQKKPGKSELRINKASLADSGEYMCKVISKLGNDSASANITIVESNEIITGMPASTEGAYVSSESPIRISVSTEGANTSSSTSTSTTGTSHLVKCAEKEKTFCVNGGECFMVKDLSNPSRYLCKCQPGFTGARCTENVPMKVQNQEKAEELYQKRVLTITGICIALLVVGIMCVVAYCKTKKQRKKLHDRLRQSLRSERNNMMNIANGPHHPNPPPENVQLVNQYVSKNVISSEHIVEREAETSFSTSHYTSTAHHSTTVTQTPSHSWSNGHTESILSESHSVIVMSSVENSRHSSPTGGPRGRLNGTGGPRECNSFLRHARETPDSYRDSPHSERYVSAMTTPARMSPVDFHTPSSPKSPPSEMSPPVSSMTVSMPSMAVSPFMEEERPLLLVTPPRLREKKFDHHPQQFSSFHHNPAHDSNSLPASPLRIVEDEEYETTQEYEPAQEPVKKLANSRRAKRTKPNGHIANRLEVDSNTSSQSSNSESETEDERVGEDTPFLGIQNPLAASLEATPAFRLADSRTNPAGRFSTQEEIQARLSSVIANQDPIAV

For `COCCOC(=O)N1C(=O)[C@@]2(c3cc(C#CCNC(N)=O)ccc31)[C@H](C(=O)NC[C@H](O)c1ccccc1)[C@H]1C(=O)O[C@H](c3ccccc3)[C@H](c3ccccc3)N1[C@@H]2c1ccccc1OCCO`, the composite z-score is -0.12 in [1]; 0.294 in [2]; -0.0899 in assay [3]; 0.745 in assay [4]; 1.11 in assay [5]; 0.891 in assay [6]. Also, the composite z-score in [7] is 1.09; in assay [9], -0.177; in assay [10], -0.113; in assay [11] it was 1.55; in assay [15] it was 2.6; in [17], -0.0644. The values for the composite z-score in assay [18], in assay [19] and in [20] were 1.72, 0.98 and -0.118, respectively. The z-score in assay [8] was -0.864 (inactive); in assay [12] it was 1.56 (inactive); in [13], 1.11 (inactive); in [14], 3.45 (inactive); in assay [16], -0.124 (inactive).

On to `C=CCNC(=O)[C@@H]1[C@H]2C(=O)O[C@H](c3ccccc3)[C@H](c3ccccc3)N2[C@H](c2ccc(OCCO)cc2)[C@@]12C(=O)Nc1ccc(C#Cc3ccc(OC)cc3)cc12`, for which the composite z-score is -0.175 in assay [1]; 1.14 in [2]; 0.0969 in assay [3]; 0.73 in assay [4]; 1.41 in assay [5]; 1.24 in [6]. The composite z-score in assay [7] is 1.18; in [9], 0.4; in assay [10], 0.283; in [11], 1.55; in assay [15] it was 2.48; in [17], 0.182. The composite z-score was found to be 1.22 in assay [18], 1.08 in [19] and 0.116 in [20]. In addition, the z-score was 0.994 (inactive) in assay [8]; 2.34 (inactive) in [12]; 0.961 (inactive) in assay [13]; 4.49 (inactive) in assay [14]; 0.838 (inactive) in [16].

For `C[N+](C)(C)CCCC[C@@H]1NC(=O)[C@@H]2C[C@H](C(=O)NCCCCCN)[C@H](c3cccc(OCCO)c3)N2C1=O`, the composite z-score in assay [1] was 0.6; in assay [2] it was 1.6; in assay [3] it was -0.0253; in [4] it was 0.506; in assay [5], 1.14; in assay [6], 2.15. Also, the composite z-score in assay [7] was 1.08; in [9], 0.877; in assay [10], 0.161; in assay [11], 1.28; in assay [15], 2.15; in [17], 0.231. Further, the results for the composite z-score in [18], in [19] and in assay [20] were -0.0236, 0.182 and -0.0037, respectively. Moreover, the z-score is -0.992 (inactive) in assay [8]; -0.465 (inactive) in [12]; -2.09 (inactive) in assay [13]; 0.371 (inactive) in assay [14]; -0.291 (inactive) in [16].

Consider `C=CCNC(=O)[C@H]1[C@@H]2C(=O)O[C@@H](c3ccccc3)[C@@H](c3ccccc3)N2[C@@H](c2ccccc2OCCO)[C@]12C(=O)Nc1ccc(C#CC3=CCCCC3)cc12`, for which the composite z-score is -0.382 in [1]; 0.952 in assay [2]; -0.0534 in assay [3]; 0.88 in assay [4]; 1.04 in assay [5]; 0.666 in assay [6]. Further, the composite z-score is 1.09 in assay [7]; 0.185 in assay [9]; 0.0695 in assay [10]; 1.55 in [11]; 2.58 in [15]; -0.117 in assay [17]. Also, the values for the composite z-score in [18], in [19] and in [20] were 1.23, 1.1 and -0.0108, respectively. Also, the z-score in assay [8] was -2.87 (inactive); in [12] it was 2.06 (inactive); in assay [13], -1.27 (inactive); in assay [14], 4.78 (inactive); in assay [16], 1.25 (inactive).

For `COc1ccc([C@H]2C[C@H]3C(Br)=C[C@@H]2C(=O)[C@]32CO2)cc1`, the composite z-score in assay [1] was 0.203; in assay [2], 0.133; in assay [3], -0.083; in assay [4] it was -0.126; in [5] it was -0.239; in [6], -0.152. The composite z-score in assay [7] is -0.577; in [9], 0.0125; in assay [10], -0.0618; in assay [11], -0.431; in assay [15] it was -0.807; in assay [17], -0.0561. The values for the composite z-score in [18], in assay [19] and in [20] were 0.101, -0.282 and -0.217, respectively. For the same compound, the z-score in [8] was 1.96 (inactive); in assay [12], 0.29 (inactive); in assay [13], -3.66 (inactive); in [14], -0.417 (inactive); in assay [16], 1.7 (inactive).

Consider `O=C1[C@H]2C=C(Br)[C@H](C[C@@H]2c2ccccc2)[C@@]12CO2`, for which the composite z-score in [1] was -0.357; in [2] it was 0.324; in assay [3], -0.0265; in [4], 0.328; in [5], 0.299; in [6], -0.406. Also, the composite z-score in assay [7] is 0.57; in assay [9] it was 0.0322; in [10], -0.0645; in assay [11] it was 0.366; in assay [15], 0.328; in assay [17] it was -0.172. The composite z-score is 1.36 in assay [18], 0.412 in assay [19] and -0.156 in assay [20]. Moreover, the z-score in [8] was 1.36 (inactive); in assay [12], -0.703 (inactive); in assay [13], -14.7 (active); in [14], -0.973 (inactive); in assay [16], -0.779 (inactive).

Consider `C=CCOC(=O)[C@H]1[C@@H]2C(=O)O[C@@H](c3ccccc3)[C@@H](c3ccccc3)N2[C@@H](c2ccc(OCCOC(=O)[C@@H]3C[C@@H]4C(=O)N[C@@H](CCCCN(C)C)C(=O)N4[C@@H]3c3ccc(O)cc3)cc2)[C@]12C(=O)Nc1ccc(I)cc12`, for which the composite z-score in assay [1] was -0.617; in assay [2], 1.04; in assay [3], -0.0468; in assay [4] it was 0.589; in assay [5] it was 0.766; in assay [6], 1.27. Further, the composite z-score in [7] was 1.33; in assay [9] it was 0.429; in assay [10], -0.112; in assay [11], 1.46; in [15] it was 2.77; in assay [17], -0.0823. In addition, the composite z-score in [18] amounted to 1.51; in assay [19], 1.05; in [20], 0.0752. Also, the z-score is -0.694 (inactive) in [8]; 1.36 (inactive) in assay [12]; -1.09 (inactive) in assay [13]; 1.52 (inactive) in [14]; -1.34 (inactive) in assay [16].

In the case of `COCCOC(=O)N1C(=O)[C@@]2(c3cc(C#CC4=CCCCC4)ccc31)[C@H](C(N)=O)[C@H]1C(=O)O[C@H](c3ccccc3)[C@H](c3ccccc3)N1[C@@H]2c1ccc(OCCO)cc1`, the composite z-score in assay [1] is -0.809; in [2], 0.897; in assay [3], -0.0009; in [4] it was 0.806; in [5], 0.254; in assay [6], 0.514. For the same compound, the composite z-score in assay [7] is 1.19; in [9], -0.335; in assay [10], -0.237; in assay [11] it was 1.54; in assay [15], 1.6; in [17] it was -0.399. The composite z-score in assay [18] is 0.904; in assay [19], 1.01; in assay [20], -0.238. For the same compound, the z-score in [8] was -0.408 (inactive); in assay [12], 1.44 (inactive); in assay [13], 1.28 (inactive); in [14], 3.59 (inactive); in assay [16] it was -0.385 (inactive).

On to `COC(=O)[C@@]1(Cc2ccccc2)[C@H]2c3cc(C(=O)N4CCCC4)n(Cc4nc5ccccc5[nH]4)c3C[C@H]2CN1C(=O)c1ccccc1`, for which the composite z-score in [1] is 1.19; in [2], 0.74; in [3], -0.0879; in assay [4], 0.115; in [5], 1.72; in [6], 2.07. Moreover, the composite z-score was determined as 0.807 in assay [7]; 1.65 in assay [9]; 0.507 in assay [10]; 1.54 in assay [11]; 3.82 in assay [15]; 0.746 in [17]. Also, the composite z-score in assay [18] was -0.192; in assay [19] it was 1.11; in assay [20] it was 0.13. The z-score was 2.63 (inactive) in assay [8]; -0.0672 (inactive) in assay [12]; 0.193 (inactive) in assay [13]; 1.63 (inactive) in assay [14]; 0.0607 (inactive) in assay [16].
